Active and inactive are the calls of the source.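 Rule for the calls, unless noted: active = inhibition of the reporter signal at or above 50%; inactive = inhibition below 50%.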
What was measured:
[1] = inhibitors of TNFa-induced NFkB p65 translocation, primary screen, imaging, HUVEC, MLSMR starter and 10KST1 sets (AID 438;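 active = inhibition above 20% together with a positive visual image hit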;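 note: compound added about 3h40 before a 20 min TNFalpha stimulation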;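 for inhibition: signal is the nuclear over cytoplasmic p65 intensity ratio per well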); details: HUVEC TNFa-induced p65 nuclear translocation; cell count: measured here: nuclei count (cytotoxicity indicator), at 2.08 µM; inhibition: at 2 µM, stronger effect = higher value, 0% TNFa-plus-vehicle, 100% no-TNFa wells
[2] = inhibitors of mutant huntingtin aggregation, primary screen, imaging, exon1htt(103Q)mCFP cells, high-content imaging (AID 483;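 active = visual image review flags a hit and inhibition of aggregation exceeds 20%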;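 note: compound exposure lasted 3 days before fixation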;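 for nuclei count: percent of the per-plate median nuclei count of sample wells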); details: exon1htt(103Q)mCFP cell line, aggregate imaging, at 2 µM; inhibition of aggregation: stronger effect = higher value; nuclei count: measured here: cell count, toxicity
[3] = inhibitors of E-selectin induction by TNFa, primary screen, imaging, HUVEC, immunofluorescence, MLSMR starter and 10KST1 sets (AID 487;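 active = visually confirmed hit in the image check and inhibition above 20%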;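 for inhibition: signal is fraction of cell area covered by stained E-selectin grains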;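 for nuclei count: 100% = median nuclei count of all wells on the same plate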); details: HUVEC TNFalpha-induced E-selectin immunofluorescence imaging, at 2 µM; inhibition: stronger effect = higher value; nuclei count: measured here: cell number, toxicity
[4] = target: Voltage-gated potassium channel subunit beta-2 (Rattus norvegicus) (UniProt P62483); test: KvBeta enzyme negative modulators, primary screen, biochemical, NADPH fluorescence (AID 622;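 active = fluorescence slope higher than the sample average by over 3 SD, cut at about -0.22 in these data, passing the limit was not always enough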;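 note: slope of raw intensity against log time taken from 70 to 1610 s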); details: recombinant KvBeta, 4-cyanobenzaldehyde reduction, at 10 µM, stronger effect = higher value
[5] = target: Voltage-gated potassium channel subunit beta-2 (Rattus norvegicus) (UniProt P62483); test: KvBeta positive modulators, primary screen, biochemical, NADPH fluorescence (AID 623;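 active = NADPH fluorescence slope more negative than the mean of all samples by about 3 SD, 99.7% confidence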;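 note: fluorescence intensity change per second fitted from 20 to 320 s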); details: Recombinant KvBeta, NADPH fluorescence decrease slope, 10 min; at 10 µM; stronger effect = lower value
[6] = target: Alpha-2C adrenergic receptor (Homo sapiens) (UniProt P18825); test: modulators of alpha2C/GIRK thallium flux, primary screen, cell-based, HEK293 alpha2C/GIRK1/2 (AID 624;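 active = fluorescence slope after compound addition differing from the mean of all screened samples at 99.7% confidence, in either direction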;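 note: slope of fluorescence ratio to pre-addition baseline per second over 15 to 24 s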); details: thallium flux BTC fluorescence, at 10 µM, actives lie on both sides
[7] = inhibitors of Sendai virus-induced IRF3 signaling, primary screen, TLR/RLR signaling modifier project, cell-based, Sendai virus stimulus, luciferase, 10K MLSCN set (AID 602276;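 active = inhibition at or above 50% at 10 µM; inactive = inhibition below 50%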;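 note: firefly luciferase from ISG56 promoter only with Renilla not read in this screen; 0% = Sendai virus plus DMSO and 100% = medium plus DMSO without virus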); details: HEK293 RL24 IRF3 luciferase reporter, at 10 µM, stronger effect = higher value
[8] = inhibitors of poly I:C-induced TLR3 signaling, primary screen, cell-based, poly I:C stimulus, luciferase, 10K MLSCN set (AID 602277); details: HEK293-TLR3 RL24 IRF3 luciferase reporter, at 10 µM, stronger effect = higher value

Sequence of Alpha-2C adrenergic receptor (Homo sapiens) (P18825 whole entry, looked up): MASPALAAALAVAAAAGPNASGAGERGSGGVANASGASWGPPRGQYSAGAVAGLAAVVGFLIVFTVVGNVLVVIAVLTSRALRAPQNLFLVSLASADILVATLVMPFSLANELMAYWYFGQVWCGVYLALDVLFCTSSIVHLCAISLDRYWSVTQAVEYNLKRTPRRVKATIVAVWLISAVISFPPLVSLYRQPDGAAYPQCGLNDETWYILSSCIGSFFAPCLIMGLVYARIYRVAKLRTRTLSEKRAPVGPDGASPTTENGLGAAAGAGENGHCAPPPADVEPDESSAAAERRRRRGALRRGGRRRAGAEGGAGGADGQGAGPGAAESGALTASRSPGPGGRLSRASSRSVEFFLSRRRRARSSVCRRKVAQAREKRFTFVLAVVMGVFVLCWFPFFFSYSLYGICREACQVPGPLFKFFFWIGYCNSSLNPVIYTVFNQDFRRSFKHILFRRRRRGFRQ
Sequence of Voltage-gated potassium channel subunit beta-2 (Rattus norvegicus) (P62483 whole entry, looked up): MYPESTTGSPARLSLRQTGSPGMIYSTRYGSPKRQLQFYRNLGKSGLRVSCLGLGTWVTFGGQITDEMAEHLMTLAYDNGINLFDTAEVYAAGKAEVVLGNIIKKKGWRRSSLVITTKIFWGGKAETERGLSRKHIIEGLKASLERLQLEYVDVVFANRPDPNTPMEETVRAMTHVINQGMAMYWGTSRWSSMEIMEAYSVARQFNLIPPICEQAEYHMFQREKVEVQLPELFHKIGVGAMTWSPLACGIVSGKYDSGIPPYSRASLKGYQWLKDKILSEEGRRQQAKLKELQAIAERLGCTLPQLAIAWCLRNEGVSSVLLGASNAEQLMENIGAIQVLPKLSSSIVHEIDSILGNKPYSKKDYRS

Compound	cell count [1]	inhibition [1]	inhibition of aggregation [2]	nuclei count [2] [%]	inhibition [3]	nuclei count [3] [%]	fluorescence slope [4]	NADPH fluorescence slope [5]	slope [6]	inhibition [7]	inhibition [8]
COCCn1c(SCC(=O)Nc2sc(C)c(C)c2C#N)nnc1C(C)C	593	-11.7% (inactive)	25.9% (inactive)	73	18.9% (inactive)	78.2	-0.491 (inactive)	-7.2e-05 (inactive)	0.00431 (inactive)	11.9% (inactive)	5.56% (inactive)
O=C1c2cccnc2C(=O)N1c1cccc(-c2nc3ccccc3o2)c1	339	9.1% (inactive)	28.9% (inactive)	84	-87.2% (inactive)	117	-0.417 (inactive)	-4e-05 (inactive)	0.00507 (inactive)	13.3% (inactive)	13.5% (inactive)
Cc1ccc(-c2noc(-c3ccccc3C(=O)NCC3CCCO3)n2)cc1 (stereo not drawn)	763	2% (inactive)	-9% (inactive)	110	8.3% (inactive)	106	-0.442 (inactive)	5.9e-05 (inactive)	0.00648 (inactive)	-20% (inactive)	-30.1% (inactive)
CCCC(=O)NCCc1cc2c(C)ccc(C)c2[nH]c1=O	592	-4.8% (inactive)	-1.1% (inactive)	114	-9% (inactive)	117	-0.557 (inactive)	-2.9e-05 (inactive)	0.00601 (inactive)	9% (inactive)	10.9% (inactive)
CC(=O)OCC1OC(c2ccccc2)C(OC(C)=O)C(OC(C)=O)C1OC(C)=O (stereo not drawn)	274	-5% (inactive)	15.4% (inactive)	59.7	-26.4% (inactive)	106	-0.351 (inactive)	-2.1e-05 (inactive)	0.00646 (inactive)	6.22% (inactive)	34.3% (inactive)
CCOC(=O)c1oc2cccc(OC(C)=O)c2c1C	306	8.1% (inactive)	11.2% (inactive)	97.4	24.5% (inactive)	85.9	-0.607 (inactive)	-4.6e-05 (inactive)	0.00384 (inactive)	-33.6% (inactive)	-89.8% (inactive)
Nc1cc(=O)[nH]c(SCC(=O)Nc2ccc(Br)cc2)n1	825	8.2% (inactive)	-2.2% (inactive)	108	18.9% (inactive)	128	-0.507 (inactive)	4.3e-05 (inactive)	0.00582 (inactive)	1.99% (inactive)	4.12% (inactive)
COc1ccccc1N1C(=O)CCC1(C#N)c1ccccc1 (stereo not drawn)	567	6.9% (inactive)	-0.9% (inactive)	87.7	-30.3% (inactive)	72.2	-0.62 (inactive)	6e-06 (inactive)	0.0062 (inactive)	-5.14% (inactive)	9.48% (inactive)
CCCC(=O)Nc1nnc(CC(=O)OCC)s1	799	-7.3% (inactive)	11% (inactive)	95.6	-35.4% (inactive)	113	-0.614 (inactive)	1.3e-05 (inactive)	0.00516 (inactive)	-5.88% (inactive)	15.8% (inactive)
O=C(CC(C(=O)N1CCc2ccccc21)n1ccnc1)NCc1cccnc1 (stereo not drawn)	655	-2.2% (inactive)	23.5% (inactive)	122	-67% (inactive)	119	-0.446 (inactive)	9.2e-07 (inactive)	0.00564 (inactive)	10.8% (inactive)	20.7% (inactive)
COC(=O)c1ccccc1NC(=O)C1CC=CCC1C(=O)O (stereo not drawn)	373	4.2% (inactive)	-0.6% (inactive)	96.6	0.7% (inactive)	98.1	-0.479 (inactive)	-3.3e-05 (inactive)	0.00613 (inactive)	16.2% (inactive)	22.4% (inactive)
CCOC(=O)N1CCN(C(=O)CSCC(=O)Nc2nc(-c3ccc(OC)cc3)cs2)CC1	450	2.7% (inactive)	-44% (inactive)	54	41.9% (inactive)	91.3	-0.425 (inactive)	-8.7e-05 (inactive)	0.00636 (inactive)	-14.1% (inactive)	-24.6% (inactive)
CCOc1ccc(C(=O)OCc2nnc(-c3cccs3)o2)cc1OC	737	7.1% (inactive)	4.7% (inactive)	101	-51.1% (inactive)	137	-0.603 (inactive)	1.9e-06 (inactive)	0.00555 (inactive)	12.1% (inactive)	27.5% (inactive)
N#Cc1cc2c(nc1SCC(=O)N1CCCCC1)CCCC2	220	5.5% (inactive)	0.1% (inactive)	90.1	-46% (inactive)	98.7	-0.473 (inactive)	4.2e-05 (inactive)	0.00388 (inactive)	-26.1% (inactive)	-20.2% (inactive)
O=C(CSc1nnc(CNC(=O)c2cccs2)o1)NCCc1ccccc1	644	-2.2% (inactive)	-14.6% (inactive)	82.7	-25.7% (inactive)	115	-0.375 (inactive)	-4.4e-05 (inactive)	0.00483 (inactive)	18.5% (inactive)	16.6% (inactive)
CC1(C)NC(=O)N(CC(O)COc2cccc(F)c2)C1=O (stereo not drawn)	690	-1.1% (inactive)	8.4% (inactive)	72.2	-65.7% (inactive)	105	-0.592 (inactive)	-2.3e-05 (inactive)	0.00622 (inactive)	-5.23% (inactive)	19.5% (inactive)
CCOc1ccc(C(=O)N2CCN(c3ccccc3)CC2)cc1OCC	196	-16.9% (inactive)	20.3% (inactive)	97.1	-17.5% (inactive)	100	-0.561 (inactive)	9.3e-05 (inactive)	0.00618 (inactive)	16% (inactive)	9.44% (inactive)
C=CCOc1ccc(C2/C(=C(\O)c3c(C)[nH]c(C(=O)OC)c3C)C(=O)C(=O)N2CCN(C)C)cc1 (stereo not drawn)	462	0.5% (inactive)	-6.9% (inactive)	99.7	-96.2% (inactive)	118	-0.536 (inactive)	-1.1e-05 (inactive)	0.00355 (inactive)	13.2% (inactive)	26.6% (inactive)
CCOC(=O)CSc1nnc(Cn2nnc(-c3ccccc3)n2)n1CC	415	-0.8% (inactive)	5.4% (inactive)	109	-34.4% (inactive)	164	-0.402 (inactive)	2.4e-05 (inactive)	0.006 (inactive)	15.9% (inactive)	21.4% (inactive)
Cc1cc(C(=O)NCc2cccnc2)n(-c2ccccc2)n1	613	-0.9% (inactive)	-20.8% (inactive)	103	-82.8% (inactive)	127	-0.546 (inactive)	-1.4e-05 (inactive)	0.00657 (inactive)	-0.216% (inactive)	8.35% (inactive)
Cc1nnc(NC(=O)CSc2cn(CCNC(=O)c3ccccc3)c3ccccc23)s1	651	-9.6% (inactive)	28.2% (inactive)	70.8	-12.7% (inactive)	106	-0.452 (inactive)	5.8e-06 (inactive)	0.00437 (inactive)	-1.29% (inactive)	-44.3% (inactive)
O=c1c[n+]([O-])c2ccccc2n1OCc1c(F)cccc1F	744	-6% (inactive)	-13.7% (inactive)	87.6	-236% (inactive)	110	-0.425 (inactive)	-2.4e-05 (inactive)	0.00594 (inactive)	18% (inactive)	24.8% (inactive)
Cc1cccc2cc(C#N)c(SCCN3CCCCC3)nc12	413	-7.1% (inactive)	-42.5% (inactive)	108	-46.6% (inactive)	108	-0.334 (inactive)	-4.3e-05 (inactive)	0.00498 (inactive)	13.4% (inactive)	99% (active)
O=C1NC(Nc2ccccn2)(C(F)(F)F)C(=O)N1c1ccc(F)cc1 (stereo not drawn)	483	-1.9% (inactive)	-9.8% (inactive)	110	-79.1% (inactive)	111	-0.582 (inactive)	-4.6e-05 (inactive)	0.00277 (inactive)	13.9% (inactive)	6.37% (inactive)
COc1ccc2cc(C(c3nnnn3C3CCCCC3)N3CCCCCC3)c3nnnn3c2c1 (stereo not drawn)	828	-6.7% (inactive)	-7.5% (inactive)	108	-10.3% (inactive)	114	-0.444 (inactive)	-3.1e-06 (inactive)	0.00937 (inactive)	7.67% (inactive)	-2.36% (inactive)
O=[n+]1c2c(n([O-])c3cc(F)c(N4CCCC4)cc31)CCC2	709	-9.4% (inactive)	3% (inactive)	78.5	-98.9% (inactive)	123	-0.574 (inactive)	-5.8e-06 (inactive)	0.00378 (inactive)	0.0339% (inactive)	0.593% (inactive)
CC(C)CN(CC(C)C)C(=O)CS(=O)(=O)Cc1ccccc1	334	-1.2% (inactive)	-5.8% (inactive)	98.4	-51.3% (inactive)	116	-0.492 (inactive)	-6.4e-05 (inactive)	0.00578 (inactive)	6.49% (inactive)	16.4% (inactive)
CCOn1c(=O)c(=O)n(OCc2ccccc2)c2ccccc21	355	0.3% (inactive)	13% (inactive)	97.7	-32.9% (inactive)	120	-0.345 (inactive)	-5.2e-05 (inactive)	0.00578 (inactive)	19.9% (inactive)	25% (inactive)

— PubChem BioAssay
